Results taken from PubChem BioAssay.
Calls of active or inactive are those of the source.

What was measured:
[1] = binders of probe aFSTL3 on microarray, primary screen, stem cell growth factor project, biochemical, small-molecule microarray, fluorescence 635/667 (AID 1064); settings: higher = more signal;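 note: measures binding of the biotinylated anti-FSTL3 antibody to printed compounds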
[2] = binders from COS7 lysate, DM2A8 probe, primary screen, torsin A project, cell lysate, small-molecule microarray, fluorescence 635/667 (AID 1065); settings: higher = more signal, COS7 lysate expressing mutant human TOR1A
[3] = binders of probe aFGF2 on microarray, primary screen, stem cell growth factor project, biochemical, small-molecule microarray, fluorescence 635/667 (AID 1067); settings: higher = more signal;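 note: measures binding of biotinylated aFGF2 protein to printed compounds on slides; z-score merges feature fluorescence and signal-to-noise across triplicate slides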
[4] = binders of probe aFGF10 on microarray, primary screen, stem cell growth factor project, biochemical, small-molecule microarray, fluorescence 635/667 (AID 1071); settings: higher = more signal;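 note: score merges 667 nm spot intensity and signal to noise from triplicate slides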
[5] = biological target: Neurogenic locus notch homolog protein 2 (Homo sapiens) (UniProt Q04721); test: Notch2 binders on small-molecule microarrays, primary screen, biochemical, small-molecule microarray, 635 nm fluorescence, stem cell growth factors (AID 1073); settings: Notch2 binding, higher = more signal
Neurogenic locus notch homolog protein 2 (Homo sapiens), sequence (Q04721 whole entry, looked up, canonical isoform): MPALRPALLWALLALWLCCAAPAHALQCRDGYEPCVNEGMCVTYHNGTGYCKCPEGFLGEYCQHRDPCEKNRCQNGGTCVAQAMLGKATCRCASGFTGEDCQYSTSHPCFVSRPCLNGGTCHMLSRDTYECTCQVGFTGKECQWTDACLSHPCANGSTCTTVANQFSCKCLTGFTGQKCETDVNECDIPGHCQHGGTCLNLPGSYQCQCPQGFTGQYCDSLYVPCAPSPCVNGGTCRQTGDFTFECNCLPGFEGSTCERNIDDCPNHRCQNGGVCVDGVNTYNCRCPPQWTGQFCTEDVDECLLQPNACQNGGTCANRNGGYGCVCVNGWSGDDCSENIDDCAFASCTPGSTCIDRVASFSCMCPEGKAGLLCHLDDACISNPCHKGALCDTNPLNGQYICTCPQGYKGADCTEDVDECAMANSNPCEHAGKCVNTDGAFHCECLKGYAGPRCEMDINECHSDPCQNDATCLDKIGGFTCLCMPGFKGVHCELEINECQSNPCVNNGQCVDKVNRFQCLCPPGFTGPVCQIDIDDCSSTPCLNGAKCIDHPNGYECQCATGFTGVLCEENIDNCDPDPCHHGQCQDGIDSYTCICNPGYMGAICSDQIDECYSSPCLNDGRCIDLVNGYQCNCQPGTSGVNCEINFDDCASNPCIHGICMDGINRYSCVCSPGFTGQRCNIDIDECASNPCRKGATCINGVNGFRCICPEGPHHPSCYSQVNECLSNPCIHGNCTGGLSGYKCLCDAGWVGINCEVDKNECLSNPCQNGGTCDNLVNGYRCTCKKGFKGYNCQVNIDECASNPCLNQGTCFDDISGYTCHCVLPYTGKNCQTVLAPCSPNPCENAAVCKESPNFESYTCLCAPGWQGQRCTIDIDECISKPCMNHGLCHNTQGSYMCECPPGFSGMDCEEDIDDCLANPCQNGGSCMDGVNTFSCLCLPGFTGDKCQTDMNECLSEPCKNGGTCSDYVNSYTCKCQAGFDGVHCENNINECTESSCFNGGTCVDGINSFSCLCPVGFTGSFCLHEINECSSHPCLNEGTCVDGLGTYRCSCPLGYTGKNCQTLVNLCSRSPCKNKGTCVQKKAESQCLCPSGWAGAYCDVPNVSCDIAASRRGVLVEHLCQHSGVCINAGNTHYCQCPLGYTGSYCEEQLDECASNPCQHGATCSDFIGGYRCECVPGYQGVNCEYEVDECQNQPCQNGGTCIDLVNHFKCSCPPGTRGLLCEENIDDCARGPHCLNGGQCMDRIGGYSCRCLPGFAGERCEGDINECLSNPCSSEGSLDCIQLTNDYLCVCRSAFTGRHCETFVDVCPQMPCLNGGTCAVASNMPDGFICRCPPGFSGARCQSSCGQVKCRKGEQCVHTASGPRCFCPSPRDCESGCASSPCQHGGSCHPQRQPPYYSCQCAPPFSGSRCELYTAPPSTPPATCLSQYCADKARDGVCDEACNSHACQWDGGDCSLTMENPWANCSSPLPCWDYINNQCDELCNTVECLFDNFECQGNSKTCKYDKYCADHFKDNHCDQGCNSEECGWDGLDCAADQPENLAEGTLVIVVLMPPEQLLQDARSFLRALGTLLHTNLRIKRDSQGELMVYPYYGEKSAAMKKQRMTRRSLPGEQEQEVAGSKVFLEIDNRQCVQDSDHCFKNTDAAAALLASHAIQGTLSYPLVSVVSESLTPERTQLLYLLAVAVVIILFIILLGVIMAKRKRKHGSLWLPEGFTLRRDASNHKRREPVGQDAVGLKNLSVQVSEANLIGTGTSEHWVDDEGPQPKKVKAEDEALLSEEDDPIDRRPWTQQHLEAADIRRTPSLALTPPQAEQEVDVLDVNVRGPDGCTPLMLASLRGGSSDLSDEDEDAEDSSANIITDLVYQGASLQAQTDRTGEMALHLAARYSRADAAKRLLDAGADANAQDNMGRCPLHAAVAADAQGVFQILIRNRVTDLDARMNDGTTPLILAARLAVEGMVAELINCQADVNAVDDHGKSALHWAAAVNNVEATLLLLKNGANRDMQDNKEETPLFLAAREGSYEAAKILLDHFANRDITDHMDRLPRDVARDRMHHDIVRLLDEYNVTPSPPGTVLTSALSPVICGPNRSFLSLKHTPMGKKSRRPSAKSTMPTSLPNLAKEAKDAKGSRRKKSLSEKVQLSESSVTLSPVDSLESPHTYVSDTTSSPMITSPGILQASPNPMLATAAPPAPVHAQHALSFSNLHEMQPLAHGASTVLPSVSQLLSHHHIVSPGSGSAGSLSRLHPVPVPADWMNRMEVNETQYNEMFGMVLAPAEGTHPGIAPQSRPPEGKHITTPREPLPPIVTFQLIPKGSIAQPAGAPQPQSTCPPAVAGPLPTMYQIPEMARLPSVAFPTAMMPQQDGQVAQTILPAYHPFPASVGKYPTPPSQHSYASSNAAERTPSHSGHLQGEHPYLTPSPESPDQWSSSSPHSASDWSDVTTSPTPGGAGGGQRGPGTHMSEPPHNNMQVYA

[6] = biological target: Pro-neuregulin-1, membrane-bound isoform (Homo sapiens) (UniProt Q02297); test: NRG1 binders on small-molecule microarrays, primary screen, psychiatric disease protein project, biochemical, small-molecule microarray, fluorescence 635/667 (AID 1075); settings: NRG1 binding, 635 nm fluorescence, higher = more signal;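 note: score combines 667 nm spot fluorescence with signal to noise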
Pro-neuregulin-1, membrane-bound isoform (Homo sapiens), sequence (Q02297 whole entry, looked up, the tested form may be a part, canonical isoform): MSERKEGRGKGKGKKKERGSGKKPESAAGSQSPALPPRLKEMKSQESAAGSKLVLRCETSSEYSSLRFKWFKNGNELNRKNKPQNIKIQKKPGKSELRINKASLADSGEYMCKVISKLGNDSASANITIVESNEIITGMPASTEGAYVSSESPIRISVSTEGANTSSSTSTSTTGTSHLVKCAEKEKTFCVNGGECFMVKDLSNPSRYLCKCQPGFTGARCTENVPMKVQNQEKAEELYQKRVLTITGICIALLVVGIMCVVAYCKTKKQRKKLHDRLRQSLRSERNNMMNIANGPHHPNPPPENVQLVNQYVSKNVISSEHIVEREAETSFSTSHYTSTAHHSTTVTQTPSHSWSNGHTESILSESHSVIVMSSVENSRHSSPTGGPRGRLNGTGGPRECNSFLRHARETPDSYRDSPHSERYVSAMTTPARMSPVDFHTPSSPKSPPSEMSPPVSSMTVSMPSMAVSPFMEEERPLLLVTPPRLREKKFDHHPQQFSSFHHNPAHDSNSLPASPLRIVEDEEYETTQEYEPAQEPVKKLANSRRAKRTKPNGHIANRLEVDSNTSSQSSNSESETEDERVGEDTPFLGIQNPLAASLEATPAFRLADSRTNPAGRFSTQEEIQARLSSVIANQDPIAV

[7] = test system: Neuregulin-1 EGF-like domain; test: binders of neuregulin-1 EGF-like domain, primary screen, biochemical, small-molecule microarray, 635 nm fluorescence (AID 1081); settings: small-molecule microarray binding, higher = more signal;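 note: binding of the protein to compounds printed on small-molecule microarray slides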
[8] = FRG1 promoter luciferase signal modulators, primary screen, FRG1 inhibition for FSHD, cell-based, C2C12 myotubes, firefly/Renilla luciferase, luminescence (AID 1084); settings: higher = more signal, called active from +8 up or from −8 down
[9] = binders of probe aFST on microarray, primary screen, stem cell growth factor project, biochemical, small-molecule microarray, fluorescence 635/667 (AID 1086); settings: higher = more signal;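 note: score merges 667 nm fluorescence with signal-to-noise of each printed compound spot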
[10] = binders of probe aHhip on microarray, primary screen, stem cell growth factor project, biochemical, small-molecule microarray, fluorescence 635/667 (AID 1087); settings: higher = more signal;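 note: score merges spot fluorescence at 667nm with spot signal to noise ratio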
[11] = test system: PRMT1 (protein arginine N-methyltransferase 1); test: PRMT1 binders on small-molecule microarrays, primary screen, biochemical, small-molecule microarray, 635 nm fluorescence (AID 1088); settings: small-molecule microarray binding, higher = more signal;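 note: binding of Prmt1 protein to compounds spotted on small-molecule microarray slides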
[12] = yeast growth modulation, basal conditions, primary screen, YJM789 clinical isolate, OD600, 24 h (AID 1089);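 note: growth of clinical yeast isolate S. cerevisiae YJM 789 seeded 1000 cells per well; test concentration not given here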; settings: S. cerevisiae YJM789 growth, higher = more signal, called active from +8 up or from −8 down
[13] = fission yeast growth modulation, primary screen, strain 972, OD600, 24 h, no modulator (AID 1090);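 note: basal condition with compound alone and no growth modifier present; test concentration not given here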; settings: S. pombe 972 growth, higher = more signal, called active from +8 up or from −8 down
[14] = S. cerevisiae growth modulation with rapamycin, primary screen, strain BY4716, OD600, 96 h (AID 1091); settings: higher = more signal, called active from +8 up or from −8 down; note: test concentration not given here
[15] = biological target: Torsin-1A-interacting protein 2 (Homo sapiens) (UniProt Q8NFQ8); test: LULL1 binders on small-molecule microarray, primary screen, cell lysate, human LULL1 lysate, 635/667 nm fluorescence (AID 1092); settings: hLULL1 lysate binding, 635 nm fluorescence, higher = more signal;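 note: probe is lysate of COS7 cells overexpressing human LULL1; score merges per-feature 667 nm fluorescence with signal-to-noise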
Torsin-1A-interacting protein 2 (Homo sapiens), sequence (Q8NFQ8 whole entry, looked up): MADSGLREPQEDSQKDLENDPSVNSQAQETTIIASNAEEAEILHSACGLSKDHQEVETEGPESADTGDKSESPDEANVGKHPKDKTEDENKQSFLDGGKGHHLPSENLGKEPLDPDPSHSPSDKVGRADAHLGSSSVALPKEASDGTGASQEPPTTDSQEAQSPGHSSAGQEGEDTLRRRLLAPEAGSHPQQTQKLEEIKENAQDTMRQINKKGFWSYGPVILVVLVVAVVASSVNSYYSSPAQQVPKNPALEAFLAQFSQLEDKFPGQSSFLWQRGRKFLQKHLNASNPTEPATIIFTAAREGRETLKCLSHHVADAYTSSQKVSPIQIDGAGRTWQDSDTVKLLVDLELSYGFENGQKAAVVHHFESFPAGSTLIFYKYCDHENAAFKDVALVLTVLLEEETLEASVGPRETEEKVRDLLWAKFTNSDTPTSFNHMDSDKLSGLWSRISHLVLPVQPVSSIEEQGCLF

[16] = E. coli growth modulation, two-sided OD650, primary screen, E. coli filamentation project, strain DRC41, 24 h (AID 1093); settings: OD650, 24 h, higher = more signal, called active from +8 up or from −8 down;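 note: MC1000 strain lacking acrAB efflux and sulA so SOS filamentation is blocked; test concentration not given here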
[17] = small-molecule microarray binders of probe aLefty2, primary screen, biochemical, biotinylated probe, 635/667 nm fluorescence (AID 1094); settings: higher = more signal;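 note: score merges spot fluorescence near 667 nm with spot signal-to-noise ratio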
[18] = test system: Noggin (protein binding on small-molecule microarray); test: Noggin binders on small-molecule microarray, primary screen, biochemical, 635/667 nm fluorescence (AID 1095); settings: 635 nm fluorescence, higher = more signal;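 note: score merges 667 nm feature fluorescence with signal to noise over triplicate slides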
[19] = biological target: Neurogenic locus notch homolog protein 3 (Homo sapiens) (UniProt Q9UM47); test: NOTCH3 binders on small-molecule microarray, primary screen, biochemical, 635/667 nm fluorescence (AID 1096); settings: NOTCH3 binding, 635 nm fluorescence, higher = more signal
[20] = small-molecule microarray binders of probe aEGFR, primary screen, biochemical, biotinylated probe, 635/667 nm fluorescence (AID 1097); settings: higher = more signal;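 note: probe is a biotinylated anti-EGFR antibody binding compounds printed on slides; score combines fluorescence near 667 nm and signal to noise of each spot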

Compound	composite z-score [1]	composite z-score [2]	composite z-score [3]	composite z-score [4]	composite z-score [5]	composite z-score [6]	composite z-score [7]	z-score [8]	composite z-score [9]	composite z-score [10]	composite z-score [11]	z-score [12]	z-score [13]	z-score [14]	composite z-score [15]	z-score [16]	composite z-score [17]	composite z-score [18]	composite z-score [19]	composite z-score [20]
COc1ccc(CCNC(=O)[C@@]2(c3ccc([N+](=O)[O-])cc3)CC(=O)N(C3CCCCC3)[C@@H]2c2ccc(CO)cc2)cc1	0.376	0.409	0.0598	0.325	0.58	1.54	1.23	-0.517 (inactive)	0.602	0.177	1.29	0.812 (inactive)	-0.501 (inactive)	0.361 (inactive)	2.75	1.3 (inactive)	0.157	-0.23	0.627	-0.0452
C=C[C@H]1C(C(=O)OCC)=CC[C@@H](c2ccccc2)N1S(=O)(=O)c1ccc(C)cc1	0.131	0.431	0.16	0.693	1.25	1.04	0.779	-3.11 (inactive)	0.992	-0.266	0.895	0.293 (inactive)	1.12 (inactive)	1.86 (inactive)	2.94	-0.558 (inactive)	0.174	0.705	1.13	-0.0531
C=CCNC(=O)[C@@H]1[C@H]2C(=O)O[C@H](c3ccccc3)[C@H](c3ccccc3)N2[C@H](c2ccc(OCCO)cc2)[C@@]12C(=O)N(C(=O)OCCOC)c1ccc(C#Cc3ccc(OC)cc3)cc12	-0.412	0.1	-0.126	0.0179	0.801	1.1	1.07	-0.309 (inactive)	0.267	-0.0955	1.49	1.59 (inactive)	1.77 (inactive)	6.26 (inactive)	3.13	0.361 (inactive)	0.0645	1.23	1.05	-0.0974
C=CCNC(=O)[C@@H]1[C@H]2C(=O)O[C@H](c3ccccc3)[C@H](c3ccccc3)N2[C@H](c2ccccc2OCCO)[C@@]12C(=O)N(C(=O)OCCOC)c1ccc(C#CC3(O)CCCCCC3)cc12	-0.249	0.356	-0.0004	0.427	1.14	1.16	1.14	-0.257 (inactive)	0.771	-0.0994	1.56	0.0171 (inactive)	-0.0365 (inactive)	5.23 (inactive)	2.86	1.41 (inactive)	-0.0146	1.02	1.1	-0.0177
COC(=O)[C@@]1(Cc2ccc(F)cc2)[C@H]2c3cc(C(=O)N(C)C)n(CCc4ccc(OC)c(Br)c4)c3C[C@H]2CN1C(=O)c1ccccc1	0.859	-0.694	0.361	0.675	0.716	0.988	1.29	3.92 (inactive)	1.48	0.424	-0.0641	-0.309 (inactive)	-1.09 (inactive)	-0.122 (inactive)	2.52	-1.29 (inactive)	0.768	0.716	0.346	0.557
CCCC[C@@H](O)C1=C(COC)C[C@H]2C(=O)N(Cc3ccccc3)C(=O)[C@H]2[C@H]1CO	-1.06	0.0076	-0.0969	0.58	0.395	0.179	0.159	0.646 (inactive)	-0.173	-0.0645	0.831	0.332 (inactive)	-0.677 (inactive)	0.719 (inactive)	0.113	0.649 (inactive)	-0.241	1.18	0.788	-0.113
CC(C)C(CO)N1C(=O)[C@@H]2[C@H]3C(=O)OCC=C[C@H]3OC23C=CCN(c2ccc(Cl)cc2)C(=O)[C@@H]13 (stereo not given in full)	-0.0597	-0.61	-0.141	-0.385	-0.659	-0.7	0.436	-0.459 (inactive)	-0.243	-0.313	0.193	0.964 (inactive)	0.123 (inactive)	1.25 (inactive)	-0.0004	0.669 (inactive)	-0.246	-1.16	-0.271	-0.068
CCCNC(=O)[C@@]1(Sc2ccc(C)cc2)CC(=O)N(C2Cc3ccccc3C2)[C@@H]1c1ccc(CO)cc1I	0.427	0.31	-0.103	0.0119	-0.445	0.917	1.01	-0.653 (inactive)	-0.227	0.0505	0.918	-0.452 (inactive)	-1.32 (inactive)	1.21 (inactive)	1.28	0.761 (inactive)	-0.0321	-0.287	-0.0184	-0.126
CCOC(=O)C=Cc1cccc(C)c1O	-0.071	-0.232	-0.0348	-0.0154	0.177	0.306	-0.155	1.5 (inactive)	-0.488	-0.236	0.23	-19.8 (active)	-11.5 (active)	-2.54 (inactive)	0.236	0.666 (inactive)	-0.166	-0.452	-0.0138	-0.099
COCCOC(=O)N1C(=O)[C@@]2(c3cc(C#CC4(O)CCCCCC4)ccc31)[C@H](C(=O)Nc1nc3ccccc3s1)[C@H]1C(=O)O[C@H](c3ccccc3)[C@H](c3ccccc3)N1[C@@H]2c1ccc(O)cc1	-0.304	0.442	-0.0202	0.539	1.24	1.46	1.2	0.21 (inactive)	1.47	0.107	1.54	0.806 (inactive)	0.572 (inactive)	1.33 (inactive)	2.21	0.0347 (inactive)	-0.0022	0.683	1.04	0.0692
